This is an account of results in PubChem BioAssay (Tox21).

The source made the active and inactive calls. The call rests on the fitted dose curve; in most records, active means well fitted curve in the direction sought with a large enough effect in the repeat runs; inconclusive means weak or mixed curves; inactive means flat fitted curve, though single readings scatter.
On the % scale 0 is the no-effect control and ±100 the full control effect.

The test is described as follows: qHTS assay to test for compound auto fluorescence at 460 nm (blue) in HepG2 cell free culture (AID 720685). To be noted: Cell-free culture medium, blue autofluorescence 405/460 nm; series mostly up to 91.3 µM. From the text:
U.S. Tox21 Program National Center for Advancing Translational Sciences [NCATS] NIH Chemical Genomics Center [NCGC] U.S. Environmental Protection Agency [EPA] National Institutes of Environmental Health Sciences [NIEHS] National Toxicology Program [NTP] U.S. Food and Drug Administration [FDA] Tox21 Assay Overview: Compound auto fluorescence often interferes with screening of the compound library against various biological targets and signaling pathways. Some of these compounds may have fluorophoric properties. Such properties may interfere with the assay outputs resulting in false positives and/or negatives. To decrease such complications and ensure the compound activities are relevant in terms of biological response, the Tox21 10K compound library was screened for auto fluorescence. From the fluorophores used as reporter signals in our screening assays, the auto fluorescence equivalencies of compounds against three fluorophores have been evaluated: Triamterene, Fluorescein and Rose Bengal sodium for blue, green and red fluorescence, respectively. The fluorescence intensities were measured using Excitation/Emission wavelengths at 405/460nm, 485/535nm and 540/590nm for blue, green and red labels, respectively. This assay includes the blue fluorescence data.
Tox21 Assay Protocol Summary: 5 uL of culture medium (MEM containing 10% FBS) per well was dispensed into black wall/clear bottom 1536-well plates using a Multidrop Combi Dispenser (ThermoFisher Scientific, Waltham, MA). After 23 nL compound or DMSO vehicle was transferred into assay plate by a pintool work station (Kalypsys, San Diego, CA), fluorescence intensities in the assay plates were measured by an Envision (PerkinElmer, Shelton, CT) plate reader using three labels for measuring blue, green and red fluorescence at […] 460, 535 and 590nm respectively.
(In general: Quantitative high-throughput screening tests each substance at several concentrations.)
In the case of `C[Si](C)(CCCN)O[Si](C)(C)CCCN`, the outcome was inactive. The same measure, in the same setting: the same measure for `O=C1C(O)=C(O)C(=O)C(O)=C1O`: “inactive”; for `O=[N+]([O-])c1cccc(S(=O)(=O)O)c1`: “inactive”; for `O=[N+]([O-])c1ccc2[nH]ncc2c1`: “inactive”. Consider `C=C1C(=C/C=C2\CCC[C@]3(C)[C@@H]([C@H](C)/C=C/[C@@H](O)C4CC4)CC[C@@H]23)C[C@@H](O)C[C@@H]1O`, for which the molecule was classed as inactive.

Turning to `CCOC(=O)C(F)(F)F`, the result was inactive. Same read-out and setting: as for `CCOc1ccc(O)cc1`, the entry is “inactive”; as for `CC(C)(C)OCC1CO1` (stereo not given), “inactive”.

`CN1CCC(N(Cc2cccs2)c2ccccc2)CC1`: the molecule was classed as inactive. The same measure, in the same setting: the same measure for `C[C@@H]1C[C@H]2O[C@@]3(O[C@@H]2C(C)(C)O)[C@H](O)[C@@]2(C)[C@@H]4CC[C@H]5C(C)(C)[C@@H](O[C@@H]6OC[C@@H](O)[C@H](O)[C@H]6O)CC[C@@]56C[C@@]46CC[C@]2(C)[C@@H]13`: “inactive”; for `OC[C@H]1O[C@@H](OCCc2ccc(O)cc2)[C@H](O)[C@@H](O)[C@@H]1O`: “inactive”; for `CCOc1ccc(N)c([N+](=O)[O-])c1`: “inactive”. On the same count and under the same terms, the same measure for `CNC(=O)CN(CCN(CCN(CC(=O)[O-])CC(=O)NC)CC(=O)[O-])CC(=O)[O-].O.[Gd+3]`: “inactive”; for `C#Cc1cccc(Nc2ncnc3cc(OCCOC)c(OCCOC)cc23)c1`: “inactive”; for `CCOC(=O)NCCOc1ccc(Oc2ccccc2)cc1`: “inactive”.

Take `O=C(CS)Nc1ccccc1`: the result was inactive. The same measure, in the same setting: the same measure for `CCO[C@H](Cc1ccc(OCCc2ccc(OS(C)(=O)=O)cc2)cc1)C(=O)O`: “inactive”. In the case of `CCN(CC)CCNC(=O)c1cc(Br)c(N)cc1OC`, the call was inactive. Consider `COC(C)(C)CCO`, for which the molecule was classed as inactive. On the same count and under the same terms, the same measure for `COc1cc(C(=O)OCCCN2CCCN(CCCOC(=O)c3cc(OC)c(OC)c(OC)c3)CC2)cc(OC)c1OC`: “inactive”. With `OC(CN1CCC(Cc2ccc(F)cc2)CC1)c1ccc(Cl)cc1` (stereo not given), the result was inactive. In the case of `c1ccc(CNCCNCc2ccccc2)cc1`, the call was inactive. For the molecule `C=CC1CC2C=CC1C2` (stereo not given), the result was inactive. Same read-out and setting: the same measure for `OC(C#CCN1CCCC1)(c1ccccc1)c1ccccc1`: “inactive”. Regarding `O=P(O)(OCc1ccccc1)OCc1ccccc1`, the result was inactive.

As to `CCCn1cnc2c1c(=O)n(CCCCC(C)=O)c(=O)n2C`, the molecule was classed as inactive. As to `CCOc1ccc(N=Nc2ccc(/C=C/c3ccc(N=Nc4ccc(OCC)cc4)cc3S(=O)(=O)O)c(S(=O)(=O)O)c2)cc1`, the molecule was classed as inactive. Turning to `CC(=O)OC[C@H]1O[C@@H](n2ncc(=O)[nH]c2=O)[C@H](OC(C)=O)[C@@H]1OC(C)=O`, the outcome was inactive. With `CN(C)c1ccc(/C=C/c2ccc([N+](=O)[O-])cc2)cc1`, the fluorescence, % of fluorescent control was -0.0827% [at 3.72 µM] (inactive). For `CN1C[C@H]2c3ccccc3Oc3ccc(Cl)cc3[C@@H]2C1`, the call was inactive. With `S=C([S-])NCCNC(=S)[S-].[Mn+2]`, the result was inactive. On to `O=C(O)CNCC(=O)O`, for which the fluorescence, % of fluorescent control is -0.156% [at 3.72 µM] (inactive). Turning to `CCCCCCCCCc1ccc(OCCOCCO)cc1`, the molecule was classed as inactive. The same measure, in the same setting: as for `NCC(=O)CCC(=O)O`, the entry is “inactive”; as for `CCC(CC)Nc1ccc(C)c(C)c1`, “inactive”; as for `CCN(CC)c1ccc2c(-c3ccccc3C(=O)O)c3ccc(=[N+](CC)CC)cc-3oc2c1`, “inactive”. As to `CNCCCN1c2ccccc2CCc2ccccc21`, the fluorescence, % of fluorescent control was 0.0158% [at 18.6 µM] (inactive). For the molecule `Cc1oc(-c2ccccc2)nc1CCOc1cccc2c1ccn2CCC(=O)O`, the molecule was called inactive.

Consider `Cc1oc2c(NC(=O)c3c(Cl)cccc3Cl)cccc2c1C(C)(C)O`, for which the outcome was inactive. `CN1CCN(C(c2ccccc2)c2ccccc2)CC1`: the fluorescence, % of fluorescent control was -0.0233% [at 18.6 µM] (inactive).
